Each compound was assayed against Tumor necrosis factor receptor superfamily member 10B (Homo sapiens) (UniProt O14763) (assay: caspase-8 TRAIL sensitization, hit retest, confirmation, cell-based, NB7+caspase-8, with/without TRAIL, luminescence panel (AID 651596)). Conditions: NB7 neuroblastoma + caspase-8, TRAIL sensitization, luminescence viability, with TRAIL, mean of runs, at 10 µM, stronger effect = higher value; in the data active = activity above about 50%; inactive = the rest.
Tumor necrosis factor receptor superfamily member 10B (Homo sapiens), sequence (O14763 whole entry, looked up): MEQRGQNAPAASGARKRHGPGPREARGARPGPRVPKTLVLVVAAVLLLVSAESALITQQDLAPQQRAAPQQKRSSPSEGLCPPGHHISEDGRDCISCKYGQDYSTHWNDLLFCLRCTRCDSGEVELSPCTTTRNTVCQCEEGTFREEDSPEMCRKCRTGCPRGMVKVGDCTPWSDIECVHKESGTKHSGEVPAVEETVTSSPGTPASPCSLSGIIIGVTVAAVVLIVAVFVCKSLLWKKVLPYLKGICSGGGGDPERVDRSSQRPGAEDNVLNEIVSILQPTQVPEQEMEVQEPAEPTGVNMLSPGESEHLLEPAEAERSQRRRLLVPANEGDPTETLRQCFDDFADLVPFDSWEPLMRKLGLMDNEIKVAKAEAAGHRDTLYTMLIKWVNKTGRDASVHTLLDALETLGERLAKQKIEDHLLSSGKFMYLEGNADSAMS

SMILES	activity [%]
CCOC(=O)c1sc(NC(=O)c2cc(-c3ccccc3C)nc3ccccc23)c(C#N)c1C	54.4
COC(=O)C1=C(C)N(Cc2ccccc2)C(=NCC(C)C)N[C@H]1c1cccc(C(F)(F)F)c1	25.1
O=C(C[C@@H]1C/C=C/CC[C@H](Cc2ccc(F)cc2)C(=O)OC[C@@H](Cc2ccccc2)NC1=O)N[C@H](CO)Cc1ccccc1	87.7
CCCCCCc1cc2cc(S(=O)(=O)c3ccc(F)c(Cl)c3)c(=O)oc2cc1O	55.4
CCCCCc1cc(=O)oc2c(C(CCN(CC)CC)c3cc(OC)c(OC)c(OC)c3)c(OC)cc(OC)c12 (centres undefined)	52.9
CN(C)CCCNC(=O)c1ccc(-c2nc(-c3ccc(Cl)cc3)cs2)cc1	95.2
Cc1ccc(NC(=O)CSc2nc3ccc(Nc4nc(N5CCOCC5)nc(N5CCOCC5)n4)cc3s2)cc1	58.1
Cc1cc(NC(=O)c2cncc(Br)c2)ccc1NC(=O)c1cc2ccccc2o1	58.9
CCCCCCCNC(=O)C1(CC2CC(c3ccc(Cl)cc3)=NO2)CCNCC1 (centres undefined)	41.9
